Among the data in PubChem BioAssay (EPA / NIEHS) are outcome and AC50 values, retold here.

Values joined by “and” are separate entries in the source; they are usually repeats but may differ in a detail not shown here. Identical values can stand only once. Active and inactive are the calls of the source. Rule for the calls: active = hit-call score of the fitted dose curve at least 0.9, where 1 is the maximum; inactive = score below 0.9.

Read-out in test [1]: Interleukin-8 (IL8), CXCL8 (gene 3576)
Nature of the test: BSK_CASM3C_IL8: BioMAP Diversity Plus: CASM3C Assay for Interleukin-8 (IL8) Biomarker Activity (AID 2283042).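 Note: IL-8 protein level quantified by ELISA.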 The conditions noted are these: primary human coronary artery smooth muscle cells; actives raise or lower the signal.

Read-out in test [2]: Human Leukocyte Antigen - DR isotype (HLADR), HLA-DRA (gene 3122)
Nature of the test: BSK_CASM3C_HLADR: BioMAP Diversity Plus: CASM3C Assay for Human Leukocyte Antigen - DR isotype (HLADR) Biomarker Activity (AID 2283043).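 Note: cell-surface HLA-DR protein level quantified by ELISA.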 The conditions noted are these: primary human coronary artery smooth muscle cells; actives raise or lower the signal.

Read-out in test [3]: Macrophage colony-stimulating factor (MCSF), CSF1 (gene 1435)
Nature of the test: BSK_CASM3C_MCSF: BioMAP Diversity Plus: CASM3C Assay for Macrophage colony-stimulating factor (MCSF) Biomarker Activity (AID 2283044).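 Note: M-CSF protein amount quantified by ELISA after 24 h exposure.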 The conditions noted are these: primary human coronary artery smooth muscle cells; actives raise or lower the signal.

Read-out in test [4]: Low-density lipoprotein receptor (LDLR), LDLR (gene 3949)
As to the kind of experiment: BSK_CASM3C_LDLR: BioMAP Diversity Plus: CASM3C Assay for Low-density lipoprotein receptor (LDLR) Biomarker Activity (AID 2283045).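 Note: LDLR protein level on the cell surface quantified by ELISA.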 The conditions noted are these: primary human coronary artery smooth muscle cells; actives raise or lower the signal.

Read-out in test [5]: Monocyte Chemoattractant Protein-1 (MCP1), CCL2 (gene 6347)
Nature of the test: BSK_CASM3C_MCP1: BioMAP Diversity Plus: CASM3C Assay for Monocyte Chemoattractant Protein-1 (MCP1) Biomarker Activity (AID 2283046). The conditions noted are these: primary human coronary artery smooth muscle cells; actives raise or lower the signal.

Test [6] in a line: BSK_CASM3C_Proliferation: Cell Proliferation Assessment in the BioMAP Diversity Plus: CASM3C Assay (AID 2283047).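 Note: sulforhodamine B total protein stain as relative cell number at 560 nm; sub-confluent cells exposed 48 h before staining; fitted both ways against DMSO so gain or loss of cell number.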 The conditions noted are these: primary human coronary artery smooth muscle cells.
The nature of test [7]: BSK_CASM3C_SRB: Viability Assessment in the BioMAP Diversity Plus: CASM3C Assay (AID 2283050).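 Note: cells exposed to compound for 24 h.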 The conditions noted are these: primary human coronary artery smooth muscle cells.
Read-out in test [8]: Interferon-gamma inducible Protein 10 (IP10), CXCL10 (gene 3627)
Nature of the test: BSK_hDFCGF_IP10: BioMAP Diversity Plus: hDFCGF Assay for Interferon-gamma inducible Protein 10 (IP10) Biomarker Activity (AID 2283053). The conditions noted are these: primary human foreskin fibroblasts; actives raise or lower the signal. The procedure, abridged: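 Chemical-treated human skin fibroblasts (primary) were sampled at 24 h for IP-10 by ELISA. Both increases and decreases relative to DMSO were scored.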

Read-out in test [9]: Interleukin-8 (IL8), CXCL8 (gene 3576)
Nature of the test: BSK_hDFCGF_IL8: BioMAP Diversity Plus: hDFCGF Assay for Interleukin-8 (IL8) Biomarker Activity (AID 2283058). The conditions noted are these: primary human foreskin fibroblasts; actives raise or lower the signal. A digest of the protocol: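 IL-8 levels from compound-treated primary human fibroblasts were read by ELISA at 24 h, with DMSO serving as baseline for bidirectional fitting.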

Test [10] is described as follows: BSK_hDFCGF_Proliferation: Cell Proliferation Assessment in the BioMAP Diversity Plus: hDFCGF Assay (AID 2283059).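 Note: curves fitted for both rise and fall of signal versus DMSO baseline.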 The conditions noted are these: primary human foreskin fibroblasts. The procedure, abridged: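 Primary human foreskin fibroblasts, sub-confluent; […]; 10% TCA fix, 0.1% SRB stain, A560 total protein. Gain/loss fitted bidirectionally vs DMSO control.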

Read-out in test [11]: Macrophage colony-stimulating factor (MCSF), CSF1 (gene 1435)
As to the kind of experiment: BSK_hDFCGF_MCSF: BioMAP Diversity Plus: hDFCGF Assay for Macrophage colony-stimulating factor (MCSF) Biomarker Activity (AID 2283060). The conditions noted are these: AC50: primary human foreskin fibroblasts, actives raise or lower the signal unless noted; outcome: primary human foreskin fibroblasts, actives raise or lower the signal unless noted. The procedure, abridged: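 M-CSF levels, determined by ELISA, are taken at 24 h after dosing human skin fibroblasts. Responses in either direction are fitted with DMSO serving as the baseline.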

Test [12] in a line: BSK_hDFCGF_SRB: Viability Assessment in the BioMAP Diversity Plus: hDFCGF Assay (AID 2283061).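 Note: cells exposed to compound for 24 h before the read.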 The conditions noted are these: primary human foreskin fibroblasts. The procedure, abridged: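 Cells were dosed with test chemical, cultured 24 h, fixed with 10% TCA, then stained with 0.1% SRB and read at 560 nm. The fibroblasts were human foreskin primary cells, and DMSO served as baseline.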

Read-out in test [13]: TIMP metallopeptidase inhibitor 1 (TIMP1), TIMP1 (gene 7076)
Nature of the test: BSK_hDFCGF_TIMP1: BioMAP Diversity Plus: hDFCGF Assay for TIMP metallopeptidase inhibitor 1 (TIMP1) Biomarker Activity (AID 2283062). The conditions noted are these: primary human foreskin fibroblasts; actives raise or lower the signal. A digest of the protocol: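 Fibroblasts from human foreskin are treated with test chemical and harvested at 24 h. TIMP-1 is quantified by ELISA, and gain or loss of signal is scored against DMSO.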

Read-out in test [14]: Monokine induced gamma interferon (MIG), CXCL9 (gene 4283)
As to the kind of experiment: BSK_hDFCGF_MIG: BioMAP Diversity Plus: hDFCGF Assay for Monokine induced gamma interferon (MIG) Biomarker Activity (AID 2283063). The conditions noted are these: primary human foreskin fibroblasts; actives raise or lower the signal. A digest of the protocol: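 MIG signal, determined by ELISA, reflects 24 h chemical exposure of human skin primary fibroblasts. DMSO serves as negative control and baseline.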

Read-out in test [15]: Matrix Metallopeptidase 1 (MMP1), MMP1 (gene 4312)
Nature of the test: BSK_hDFCGF_MMP1: BioMAP Diversity Plus: hDFCGF Assay for Matrix Metallopeptidase 1 (MMP1) Biomarker Activity (AID 2283064). The conditions noted are these: primary human foreskin fibroblasts; actives raise or lower the signal. A digest of the protocol:
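MMP1 levels quantified by ELISA 24 h after dosing human dermal fibroblast cultures, with parallel SRB total-protein staining for overt cytotoxicity. Data fitted in both directions against DMSO baseline.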

Read-out in test [16]: Plasminogen activator inhibitor-1 (PAI1), SERPINE1 (gene 5054)
Nature of the test: BSK_hDFCGF_PAI1: BioMAP Diversity Plus: hDFCGF Assay for Plasminogen activator inhibitor-1 (PAI1) Biomarker Activity (AID 2283066). The conditions noted are these: primary human foreskin fibroblasts; actives raise or lower the signal. A digest of the protocol: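 Human skin fibroblast cultures receive chemical for 24 h before PAI-1 is measured by ELISA; signal changes are fitted bidirectionally against DMSO-treated wells.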

Read-out in test [17]: Interferon-gamma inducible Protein 10 (IP10), CXCL10 (gene 3627)
Nature of the test: BSK_KF3CT_IP10: BioMAP Diversity Plus: KF3CT Assay for Interferon-gamma inducible Protein 10 (IP10) Biomarker Activity (AID 2283068). The conditions noted are these: primary human keratinocytes with fibroblasts; actives raise or lower the signal. A digest of the protocol:
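In a primary skin co-culture of keratinocytes and fibroblasts, IP-10 is quantified by ELISA at 24 h after dosing. SRB staining of parallel wells monitors overt toxicity. Curves are fitted both directions against DMSO.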

Test [18] is described as follows: BSK_KF3CT_SRB: Viability Assessment in the BioMAP Diversity Plus: KF3CT Assay (AID 2283069).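 Note: total protein by sulforhodamine B staining as a cytotoxicity measure.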 The conditions noted are these: primary human keratinocytes with fibroblasts. The procedure, abridged: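 Cytotoxicity was gauged by SRB staining (0.1% SRB, 10% TCA fixation, 560 nm) of parallel cultures at 24 h. The cells were primary human skin keratinocytes co-cultured with fibroblasts, and activity was fitted in both directions against DMSO.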

Read-out in test [19]: Interleukin-1 alpha (IL1a), IL1A (gene 3552)
As to the kind of experiment: BSK_KF3CT_IL1a: BioMAP Diversity Plus: KF3CT Assay for Interleukin-1 alpha (IL1a) Biomarker Activity (AID 2283070). The conditions noted are these: primary human keratinocytes with fibroblasts; actives raise or lower the signal. The procedure, abridged: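 IL-1a was detected by ELISA 24 h after chemical treatment of a co-culture of human skin keratinocytes and foreskin fibroblasts. Gain or loss of signal was fitted against the DMSO baseline.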

Read-out in test [20]: TIMP metallopeptidase inhibitor 2 (TIMP2), TIMP2 (gene 7077)
As to the kind of experiment: BSK_KF3CT_TIMP2: BioMAP Diversity Plus: KF3CT Assay for TIMP metallopeptidase inhibitor 2 (TIMP2) Biomarker Activity (AID 2283071). The conditions noted are these: primary human keratinocytes with fibroblasts; actives raise or lower the signal. A digest of the protocol:
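Measurements come from ELISA detection of TIMP-2 at 24 hours in a dosed human keratinocyte and foreskin fibroblast co-culture. DMSO serves as negative control and baseline.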

As to `O=[N+]([O-])c1cc(S(=O)(=O)Nc2ccccc2)ccc1Nc1ccccc1`, the result in test [1], in test [2], in test [3], in test [4], in test [5] and in [6] was inactive. Also, the outcome in test [7] was inactive. Also, the AC50 in test [8] is 29.8 µM (active) and 31.5 µM (active); in test [9], 38.9 µM (active) and 36.7 µM (active); in [10], 14 µM (active) and 14.3 µM (active); in [11], 29.3 µM (active) and 29.5 µM (active); in [12], 27.7 µM (active) and 29 µM (active); in [13], 30.3 µM (active) and 29.5 µM (active). Moreover, the AC50 is 31 µM (active) and 31.3 µM (active) in test [14]; 30.9 µM (active) and 36.7 µM (active) in test [15]; 26.6 µM (active) and 25.4 µM (active) in [16]; 30.2 µM (active) and 32.4 µM (active) in test [17]; 34.6 µM (active) in test [18]; 31 µM (active) and 32.2 µM (active) in [19]. Further, the concentration at half-maximal activity (AC50) in test [20] is 32.6 µM (active) and 30.4 µM (active).

With `CCCCC(CC)COC(=O)C=Cc1ccc(OC)cc1` (stereo not given), the outcome in test [1], in test [3], in test [4], in test [5], in test [6] and in test [7] was inactive. The outcome in test [8], in [9], in test [12], in [13], in test [15] and in [16] was inactive. Besides, the result in test [17], in test [18], in [19] and in test [20] was inactive. Further, the concentration at half-maximal activity (AC50) in test [2] was 13.9 µM (active) and 7.28 µM (active); in test [10] it was 13.2 µM (active) and 11.7 µM (active); in [11], 15.9 µM (active) and 12.6 µM (active); in test [14] it was 12 µM (active) and 10.2 µM (active).

Regarding `COc1ccc(C(=O)c2ccccc2O)c(O)c1`, the result in test [1], in test [3], in [4], in [5], in test [6] and in test [7] was inactive. In addition, the outcome in test [8], in test [9], in [11], in test [12], in test [13] and in test [14] was inactive. Further, the result in test [15], in test [16], in test [17], in test [18], in test [19] and in test [20] was inactive. The AC50 was 10.9 µM (active) and 5.66 µM (active) in [2]; 25.3 µM (active) and 27 µM (active) in test [10].

For `C1CN(CCOCCN2CCOCC2)CCO1`, the outcome in [1], in test [2], in [3], in test [4], in test [5] and in [6] was inactive. The outcome in test [7], in test [8], in test [9], in test [10], in test [11] and in [12] was inactive. For the same compound, the outcome in [13], in test [14], in test [15], in test [16], in [17] and in [18] was inactive. Moreover, the result in test [19] and in test [20] was inactive.

For `Cc1c(C(N)=O)cc([N+](=O)[O-])cc1[N+](=O)[O-]`, the outcome in test [1], in [2], in test [3], in test [4], in test [5] and in test [6] was inactive. The outcome in test [7], in test [8], in test [9], in [10], in test [11] and in test [12] was inactive. Further, the result in test [13], in [14], in test [15], in test [16], in test [17] and in test [18] was inactive. Besides, the outcome in test [19] and in test [20] was inactive.
